# Reference: the supplement of paper PMC6555819
# Assays:
# Assay in all cases: PBM binding z-score (relative to random genomic background probes); higher = stronger binding; sequences stand for … in GC…GCGATTGACAGCGTAGAATGAAGG
# [1] = system: FXR:RXRa (NR concentration 270 nM, RXRa partner concentration 90 nM)
# Procedure, shortened: (§1)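 Custom Agilent 4×180K protein-binding microarrays carried double-stranded probes. Their 34-nt variable regions held direct-repeat seeds, single-nucleotide variants, half-site ablations and random human genomic background sequences. Arrays were incubated 1 h with ligand-free nuclear receptor dimers in PBS pH 7.4, 2% milk, 0.02% Triton X-100, 1 mM DTT, 0.2 mg/mL BSA and 0.4 mg/ml salmon testes DNA. Antibodies against each partner (one per run) detected binding, and scanned fluorescence was regression-normalized. Binding z-scores use random background probes as reference.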
# [2] = system: LXRa:RXRa (NR concentration 270 nM, RXRa partner concentration 90 nM)
# Procedure, shortened: as §1
# [3] = system: LXRa homodimer (NR concentration 270 nM)
# Procedure, shortened: as §1
# [4] = system: LXRb:RXRa (NR concentration 270 nM, RXRa partner concentration 90 nM)
# Procedure, shortened: as §1
# [5] = system: LXRb homodimer (NR concentration 270 nM)
# Procedure, shortened: as §1
# [6] = system: PPARa:RXRa (NR concentration 270 nM, RXRa partner concentration 90 nM)
# Procedure, shortened: as §1
# [7] = system: PPARg:RXRa (NR concentration 180 nM, RXRa partner concentration 90 nM)
# Procedure, shortened: as §1
# [8] = system: PPARg:RXRa 270nM:90nM, anti-RXR (NR concentration 270 nM, RXRa partner concentration 90 nM)
# Procedure, shortened: as §1
# [9] = system: PPARg:RXRa 30nM:10nM, anti-RXR (NR concentration 30 nM, RXRa partner concentration 10 nM)
# Procedure, shortened: as §1
# [10] = system: PPARg:RXRa 90nM:30nM, anti-RXR (NR concentration 90 nM, RXRa partner concentration 30 nM)
# Procedure, shortened: as §1
# [11] = system: PPARg:RXRa DBDmut IVT, anti-RXR (DBD mutation: RXRa K156A/R161A, NR concentration 270 nM, RXRa partner concentration 90 nM)
# Procedure, shortened: as §1
# [12] = system: PPARg:RXRa IVT, anti-PPARg (NR concentration 270 nM, RXRa partner concentration 90 nM)
# Procedure, shortened: as §1
# [13] = system: PPARg DBDmut:RXRa IVT, anti-PPARg (DBD mutation: PPARg1 K132A/R137A, NR concentration 270 nM, RXRa partner concentration 90 nM)
# Procedure, shortened: as §1
# [14] = system: PPARg DBDmut IVT, anti-PPARg (DBD mutation: PPARg1 K132A/R137A, NR concentration 270 nM)
# Procedure, shortened: as §1
# [15] = system: PPARg homodimer (NR concentration 180 nM)
# Procedure, shortened: as §1
# [16] = system: PXR:RXRa (NR concentration 270 nM, RXRa partner concentration 90 nM)
# Procedure, shortened: as §1
# [17] = system: PXR homodimer (NR concentration 270 nM)
# Procedure, shortened: as §1
# [18] = system: RARa:RXR (NR concentration 270 nM, RXRa partner concentration 90 nM)
# Procedure, shortened: as §1
# [19] = system: RARa homodimer (NR concentration 270 nM)
# Procedure, shortened: as §1
# [20] = system: RARb:RXRa (NR concentration 270 nM, RXRa partner concentration 90 nM)
# Procedure, shortened: as §1
Sequence,PBM binding z-score [1],PBM binding z-score [2],PBM binding z-score [3],PBM binding z-score [4],PBM binding z-score [5],PBM binding z-score [6],PBM binding z-score [7],PBM binding z-score [8],PBM binding z-score [9],PBM binding z-score [10],PBM binding z-score [11],PBM binding z-score [12],PBM binding z-score [13],PBM binding z-score [14],PBM binding z-score [15],PBM binding z-score [16],PBM binding z-score [17],PBM binding z-score [18],PBM binding z-score [19],PBM binding z-score [20]
ATCTCTAGCTAAAAGTTCAGTGAATCCCGAGGAT,0.149,0.948,1.36,0.693,0.99,0.474,0.264,1.29,0.52,0.949,-0.639,-0.151,0.697,1.23,0.702,1.3,1.49,0.379,0.986,2.17
CCTACTGGGCCATTCTGAGGTCATTGATCATATG,2.12,3.35,4.95,2.83,0.173,3.25,1.63,2.38,0.733,1.84,4.08,4.24,0.979,-0.299,1.5,4.42,3.46,3.85,-0.372,2.57
TCTAGTTGGTCAAAGGTCACACAATCGAAATGCG,5.53,5.9,3.73,5.66,2.13,6.6,11.8,9.87,11.7,11.4,3.58,6.28,1.49,2.13,4.36,5.97,2.1,7.76,3.91,5.16
GGAACGAGTGCAAAGTTGATAGCATCTGTCGACG,0.106,-0.0741,-0.379,-0.315,-0.482,1.8,2.13,3.33,0.95,3.02,-0.204,0.102,-0.12,0.22,-0.16,0.715,0.211,0.728,-0.6,0.396
CTAACTAGGTCATCCAGGACAGTGAATACATTGA,4.13,3.08,1.1,2.34,0.444,5.16,8.66,7.07,4.48,7.08,8.55,8.68,3.4,1.83,2.45,2.07,1.37,2.83,0.768,3.88
CCGAGTAGGTTATGGGGCATTCACGCAACGGTGA,0.165,0.583,-0.0835,0.908,0.284,2.27,3.48,4.67,2.32,4.69,3.46,3.48,0.0074,-0.799,1.81,-0.0726,-0.244,0.125,0.665,1.06
TCTTGTAGATCAACGGGAGGTTAAGAAAGATCGA,0.553,1.31,0.00977,1.17,0.12,1.49,-0.121,1.58,2.52,2.01,2.28,0.974,0.226,-0.0514,0.14,0.94,0.02,1.14,0.281,0.648
CCTACTGGGCCTAAAAGGTCATTGATGCCGATAA,4.02,4.65,4.1,4.61,0.491,4.78,1.7,3.24,0.898,2.38,0.181,1.85,-0.634,-1.2,2.99,4.85,2.21,5.06,1.56,4.02
TAGCCTAGGTCATGTGGGCCAGTATAGTGTCGGC,4.35,2.97,0.553,1.85,0.185,3.53,2.11,2.75,0.388,1.46,1.81,3.41,-0.502,-0.513,0.832,1.47,-0.447,2.33,-0.278,3.81
CCAGTCAGGTGAGAAGGTAACTCAGCCTCGATTA,0.104,0.00917,-0.218,-0.0607,-0.774,0.601,0.294,1.13,-0.0852,0.619,1.41,1.02,-1.66,-1.63,0.612,-0.228,-0.000389,0.355,0.15,0.754
ACTTACGGGTCAACGAGGATATAGCACGCGTATA,6.53,4.05,0.457,3.61,0.828,5.43,5,5.19,2.12,3.85,3.44,3.76,1.49,1.58,2.26,3.34,0.678,4.19,1.35,3.88
CCTACTGGGCCAACGGTCATTGATTCCAATGCTC,0.0438,-0.079,0.674,-0.198,-0.607,2.53,5.23,6.24,4.4,5.61,3.68,4.73,-0.311,-0.326,0.249,-0.304,0.00743,-0.143,-0.558,1.37
CTCCCAAGGTGAACAAGGTCGTTGATTACTATTC,1.08,1.47,0.177,1.84,-0.42,2.36,0.575,1.07,0.0592,0.823,1.99,2.07,-0.441,-0.154,0.903,2.42,1.92,2.14,-0.0783,2.03
CGTCCAAGGTCATAGGAGGTCAGTGGAGACAGAT,7.92,7.55,5.5,6.44,1.44,5.76,5.84,5.73,2.93,4.69,3.31,4.65,1.06,-0.0581,7.55,6.94,6.61,5.94,4.42,5.39
CCTACTGGGCCATTCGGAGGTCATTGATCATATG,1.8,2.8,4.71,2.59,-0.128,3.01,1.38,2.45,0.304,1.27,4.18,3.88,-0.0532,-0.182,1.81,3.79,2.38,3.45,-0.323,2.54
GATACAGGGTCAGCTAGAGGCCAGATTATGGAAA,4.25,2.85,-0.166,2.68,-0.373,4.42,3.59,3.18,0.899,1.88,0.866,2.23,0.547,-0.0092,1.91,3.24,-0.0885,4.03,0.518,4.12
GGAACGACGGCAAAGTTGATAGCATCTGTCGACG,-0.522,-0.556,-0.557,-0.755,-0.926,0.00733,1.01,1.58,0.147,1.28,-0.332,-0.552,-0.0147,-1.18,-0.573,-0.362,-0.756,0.0195,-0.6,-0.341
TAGCCTAGGTCATGCGGGCCAGTGTAGTGTCGGC,3.71,2.88,-0.0482,1.38,-0.348,3.17,1.5,2.27,-0.122,1.26,1.76,2.75,-0.395,-0.723,0.153,1.23,-0.733,1.69,-1.29,3.72
AGAATGAGGCTAAGATCAGGGAAACAGAATACAT,-0.36,-0.634,-0.0824,-0.157,-0.737,-0.0265,0.645,0.202,0.113,0.138,0.345,0.552,0.582,0.0133,0.00249,-0.259,0.0356,-0.0952,0.229,0.158
CCTCGTTGGTCAGGAGGTCACACACCGGATATGA,3.4,3.49,1.96,3.4,0.47,4.22,2.29,2.99,0.71,2.06,0.408,2.72,0.14,0.13,3.05,4.26,0.821,4.73,1.57,3.75
CCGACTGGGGCGAAGGTTACCATACTCAGTACGA,-0.11,-0.108,-0.381,0.654,-1.24,3.09,7.04,7.02,5.36,6.85,1.13,2.83,-0.805,-0.462,0.137,0.261,-0.624,0.961,-0.33,0.726
CCAAACAGGTGAGAAGGTAACTCAGCCTCGATTA,-0.19,-0.0558,-0.189,-0.138,-0.392,0.653,0.64,1.22,0.297,0.598,1.49,1.46,0.108,-0.155,0.805,-0.406,0.0845,0.105,0.426,0.534
AATACATGGTCATCGTAGGCCAGAGTACGCACAG,0.0777,0.702,0.0647,-0.141,-0.0432,0.289,1.22,0.533,0.2,0.514,0.199,1.21,0.624,0.968,-0.153,0.3,-0.157,0.574,0.339,1.14
TGAATGAGGTTATAAGATCAGAGAACGTTGCAAA,1.28,1.23,-0.332,0.897,-0.296,2.62,1.45,1.83,1.04,1.35,0.837,1.71,0.635,0.498,0.196,0.687,-0.71,1.18,-0.143,0.975
AGAATGAGGTTACCAAAGATCCGGGAAACGCTTG,1.58,2.04,-0.0971,1.33,-0.177,3.23,2.5,2.84,0.971,2.13,3.81,3.61,0.821,0.35,0.752,0.78,-0.0527,1.76,0.0139,2.05
